Compound activity (PubChem BioAssay)
Sampled rows, rich in hits. Any-hit rate of the full collection: about 6.9%.
Giardia kill: kills Giardia lamblia. 0.15% of 340,000 active. activity change, % at 7.66 µM, hits read low. AID 540267. Giardia lamblia trophozoite viability; in the data active means activity change below about -80%; inconclusive means between about -30% and that limit;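 further: parasites exposed to compound for two days anaerobically before the ATP read; on the % scale 0 is the no-effect control and ±100 the full control effect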
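Media and compound were dispensed first, then trophozoites at 100 cells/well; plates sat 48 hrs at 37 deg C without oxygen before ATP luminescence reagent was added and read after 15-30 min at room temperature.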
ASM inhibitor: inhibitors of human secretory acid sphingomyelinase | placental ASM, HMU-PC fluorogenic substrate, 60 min | P17405 | AID 504937 | 0.006% of 340,000 active | Potency, µM (highest dose often 57.5 µM), inactives show at the highest dose activity change, negative = inhibition, hits mostly inhibitors; further: potency means the concentration at half of the fitted maximal effect
Target sequence (P17405 47-631 limits assumed): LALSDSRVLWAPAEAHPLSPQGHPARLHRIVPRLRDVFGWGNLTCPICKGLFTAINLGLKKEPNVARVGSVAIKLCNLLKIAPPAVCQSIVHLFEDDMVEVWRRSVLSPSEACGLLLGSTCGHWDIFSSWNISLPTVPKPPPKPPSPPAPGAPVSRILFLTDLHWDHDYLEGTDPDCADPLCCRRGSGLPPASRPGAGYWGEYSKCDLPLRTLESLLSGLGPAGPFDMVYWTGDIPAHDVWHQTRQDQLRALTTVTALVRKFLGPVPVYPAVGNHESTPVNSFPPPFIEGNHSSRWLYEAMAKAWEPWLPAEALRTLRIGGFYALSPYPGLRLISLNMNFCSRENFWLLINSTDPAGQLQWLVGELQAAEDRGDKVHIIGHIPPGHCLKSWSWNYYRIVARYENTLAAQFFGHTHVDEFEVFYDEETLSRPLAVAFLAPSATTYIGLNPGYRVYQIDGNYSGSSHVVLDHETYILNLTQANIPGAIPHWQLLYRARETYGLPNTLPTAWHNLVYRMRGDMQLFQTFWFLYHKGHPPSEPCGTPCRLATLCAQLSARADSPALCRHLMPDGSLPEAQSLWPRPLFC
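qHTS format. ASM enzyme prepared from human placenta hydrolyses the fluorogenic substrate HMU-PC0 (9 uM final) over 60 min at 37 °C after a 10 min compound preincubation.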
MCF10A rereplic: DNA re-replication induction in MCF 10a cells | MCF 10A DNA re-replication, Hoechst nuclear intensity, 48 h | Potency, µM (top dose mostly 46.1 µM), without a hit: at the highest dose activity, positive = re-replication, usual class: activators | 2.9% of 350,000 active | AID 624296; further: potency means the concentration at half of the fitted maximal effect; % of control where 0% means no effect; nearly all actives have a fitted effect of over 50% in size
KB-3-1 cytotox: KB-3-1 parental cell cytotoxicity. 1.4% of 400,000 active. KB-3-1 viability, CellTiter-Glo ATP luminescence, 72 h. Potency, µM (highest dose often 46.1 µM), hits mostly cytotoxic; further: potency means the concentration at half of the fitted maximal effect; on the % scale 0 is the no-effect control and ±100 the full control effect; nearly all actives have a fitted effect of over 60% in size
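Here the drug-naive KB-3-1 line serves as comparator for MDR sub-line selectivity; cells received compound titrations, 72 h at 37 °C, then CellTiter-Glo readout.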
SW480 rerep: induces DNA re-replication in SW480 colon adenocarcinoma cells; 1.8% of 340,000 active; AID 624297; SW480 DNA re-replication, Hoechst DNA content imaging, 48 h; Potency, µM (series often up to 46.1 µM), without a hit: at the top dose re-replication activation, usual class: activators; further: potency means the concentration at half of the fitted maximal effect; % of control where 0% means no effect; nearly all actives have a fitted effect of over 55% in size
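Hoechst fluorescence of nuclei (405 nm excitation, 500-530 nm emission) measured by plate-scanning imager after 48 hr compound exposure at 37 C; re-replication scored as increased number of nuclei with elevated intensity.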
KB-V1 cytotox: kills drug-selected multidrug resistant KB-V1 cells; AID 1347076; KB-V1 MDR cells viability, CellTiter-Glo, 72 h; 3.4% of 400,000 active; Potency, µM (top dose mostly 46.1 µM), usual class: cytotoxic; further: potency means the concentration at half of the fitted maximal effect; on the % scale 0 is the no-effect control and ±100 the full control effect; nearly all actives have a fitted effect of over 60% in size
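Cells of the MDR subline KB-V1 are plated, dosed with compound at multiple concentrations, and incubated 72 h at 37 degrees C; CellTiter-Glo is then added and luminescence read after 10 min.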
* = called active by the depositor. Unless noted, the call rests on the fitted dose curve; in most records, active means well fitted curve in the direction sought with a large enough effect; inconclusive means small, poorly fitted or top-dose-only effect, or another doubt; inactive means no such curve, though single readings can be large; an effect the other way counts as inactive or inconclusive.

For CC(=C/c1ccccc1)/C=N/NC(=O)c1nnn(-c2nonc2N)c1CN1CCC(C)CC1 the results were Giardia kill 8, ASM inhibitor -7%, MCF10A rereplic 6%, KB-3-1 cytotox inactive, SW480 rerep inconclusive and KB-V1 cytotox inconclusive.
CC(Oc1cc(-c2ccccc2)cc2ccccc12)C(=O)N1CCOCC1 (centres undefined) was read as Giardia kill 18, ASM inhibitor 4%, MCF10A rereplic 16%, KB-3-1 cytotox inconclusive, SW480 rerep 6% and KB-V1 cytotox 6.5µM*.
`CNC(=O)c1cnn2c(C)cc(C)nc12` gave KB-3-1 cytotox inactive and KB-V1 cytotox inactive.
`CCOC(=O)c1c(S(=O)(=O)NCC(=O)Nc2cccc(CC)c2)c(C)n(C)c1C` gave KB-3-1 cytotox inactive and KB-V1 cytotox inactive.
Screening Cc1ccc(-c2csc(-c3c[nH]c4ccccc34)n2)c(C)c1 returned Giardia kill 4, ASM inhibitor -22%, MCF10A rereplic 15µM*, KB-3-1 cytotox inconclusive, SW480 rerep inconclusive and KB-V1 cytotox inconclusive.
`CCOc1ccccc1N(C)C(=O)Cn1cnc2sc(C)c(S(=O)(=O)N3CCC(C)CC3)c2c1=O` gave KB-3-1 cytotox inactive and KB-V1 cytotox inactive.
Screening COc1ccccc1NS(=O)(=O)c1cccc(NC(=O)c2ccc3ccccc3n2)c1 returned Giardia kill 8, ASM inhibitor -2%, MCF10A rereplic -33%, KB-3-1 cytotox inconclusive, SW480 rerep -60% and KB-V1 cytotox 2.6µM*.
Screening COc1ccc(N(Cc2ccccc2)S(=O)(=O)c2cccc(C(=O)Nc3ccccn3)c2)cc1 returned Giardia kill -2, ASM inhibitor -1%, MCF10A rereplic inconclusive, KB-3-1 cytotox inconclusive, SW480 rerep 13% and KB-V1 cytotox 3.7µM*.
For COc1cccc(NC(=O)c2cc(-c3ccccn3)nc3ccccc23)c1 the results were Giardia kill -9, ASM inhibitor -11%, MCF10A rereplic 12%, KB-3-1 cytotox inconclusive, SW480 rerep 0% and KB-V1 cytotox 1.8µM*.
Screening CCCC1=Nc2cc(C(=O)NCCc3ccccc3)ccc2Sc2ccc(C)cc21 returned KB-3-1 cytotox 7.3µM* and KB-V1 cytotox inconclusive.
Screening Cc1ccc(C)c(CSc2cn(CCNC(=O)c3cccs3)c3ccccc23)c1 returned KB-3-1 cytotox inactive and KB-V1 cytotox inactive.
For N#Cc1c(Nc2ccc(F)cc2)sc(C(=O)c2ccc(F)cc2)c1N the results were Giardia kill 8, ASM inhibitor -8%, MCF10A rereplic 1%, KB-3-1 cytotox inactive, SW480 rerep -7% and KB-V1 cytotox inactive.
C#CCOc1ccc(-c2nnc(Nc3ccc(NC(C)=O)cc3)c3ccccc23)cc1 was read as KB-3-1 cytotox inactive and KB-V1 cytotox inconclusive.
COc1ccc2c(Sc3ccccc3)c(C(=O)NCc3cc(Br)ccc3OC)[nH]c2c1 was read as KB-3-1 cytotox inactive and KB-V1 cytotox inactive.
For CCOC(=O)C1(C)CCN1C(=O)c1ccc(OC)c(F)c1 (centres undefined) the results were KB-3-1 cytotox inactive and KB-V1 cytotox inactive.
CCSC1=NSC2=NC(=O)/C(=C\c3coc4ccccc4c3=O)C(=N)N12 was read as Giardia kill 8, ASM inhibitor -18%, MCF10A rereplic 18µM*, KB-3-1 cytotox inactive, SW480 rerep inconclusive and KB-V1 cytotox inactive.
`COc1ccc(C2Nc3ccccc3C(=O)N2Cc2ccco2)cc1COc1c(C)cccc1C` (centres undefined) gave Giardia kill 17, KB-3-1 cytotox 16µM* and KB-V1 cytotox inactive.
Screening COc1ccc(CCNC(=O)CSc2ccc(NC(C)=O)cc2)cc1OC returned Giardia kill -23, ASM inhibitor 1%, MCF10A rereplic -17%, KB-3-1 cytotox inactive, SW480 rerep -13% and KB-V1 cytotox inactive.
COc1ccccc1CNC(=O)Cc1ccc(Br)cc1 was read as Giardia kill 1, ASM inhibitor 5%, MCF10A rereplic inconclusive, KB-3-1 cytotox inactive and KB-V1 cytotox 23µM*.
`Cc1ccn2c(=O)nc(SCC(=O)c3ccccc3)nc2c1` gave Giardia kill 0, ASM inhibitor -2%, MCF10A rereplic 1%, KB-3-1 cytotox inactive, SW480 rerep -6% and KB-V1 cytotox inactive.
`N=c1c(C(=O)NCC2CCCO2)cc2c(=O)n3ccccc3nc2n1Cc1ccco1` (centres undefined) gave Giardia kill 22, ASM inhibitor 408%, MCF10A rereplic inconclusive, KB-3-1 cytotox inactive, SW480 rerep 21µM* and KB-V1 cytotox inactive.
C=CCn1c(O)c(C=Nc2ccc(CN3CCCCC3)cc2)c(=O)[nH]c1=S was read as Giardia kill -5, ASM inhibitor 5%, MCF10A rereplic inconclusive, KB-3-1 cytotox inconclusive, SW480 rerep 60% and KB-V1 cytotox inconclusive.
CC(=O)Nc1ccc(OCC(O)CN2CCN(c3cc(Cl)ccc3C)CC2)cc1 (centres undefined) was read as Giardia kill -3, ASM inhibitor -1%, MCF10A rereplic inconclusive, KB-3-1 cytotox inconclusive, SW480 rerep 23% and KB-V1 cytotox 4.1µM*.
O=C(c1cnn2c1NC(=C1CC1)C=C2C(F)F)N1CCc2ccccc21 was read as KB-3-1 cytotox inconclusive and KB-V1 cytotox inactive.
Screening O=C(NNc1ncnc2c1cnn2-c1cccc(Cl)c1)c1ccco1 returned Giardia kill 2, ASM inhibitor 0%, MCF10A rereplic inconclusive, KB-3-1 cytotox inactive, SW480 rerep 21µM* and KB-V1 cytotox inactive.
Screening CCN(Cc1ccc2c(c1)OCCO2)C(=O)CN1C(=O)NC2(CCCCC2)C1=O returned Giardia kill -5, ASM inhibitor 0%, MCF10A rereplic -2%, KB-3-1 cytotox inactive, SW480 rerep -4% and KB-V1 cytotox 18µM*.
`CCN(CC)C(=O)c1sc2c(c1C)c(=O)n(-c1ccc(Cl)c(Cl)c1)c(=O)n2Cc1cc(=O)n2c(C)cccc2n1` gave KB-3-1 cytotox inactive and KB-V1 cytotox inactive.
